Legend:
[1] = test system: Botulinum neurotoxin type F light chain protease (Clostridium botulinum); experiment: Clostridium botulinum type F light chain protease inhibitors, microsphere substrate cleavage, validation (AID 588459); settings: multiplex microsphere protease substrate cleavage assay, flow cytometry; at 10 µM; hits give high values
[2] = target: Botulinum neurotoxin type A (Clostridium botulinum) (UniProt P0DPI0); experiment: BoNT/A light chain protease inhibitors, biochemical, multiplex microsphere flow cytometry, validation set (AID 588460); settings: at 10 µM, hits give high values
[3] = target: Lethal factor (Bacillus anthracis) (UniProt P15917); experiment: Bacillus anthracis lethal factor inhibition, microsphere flow cytometry protease assay, validation at 10 µM (AID 588461); settings: multiplex microsphere protease cleavage assay, hits give high values

Measured: inhibition

O=C(NC1CC1)C1CCN(C2CCN(C(=O)Cc3ccc(F)cc3)CC2)CC1
inactive: [1] -2.4% | [2] -0.6% | [3] 4.9%

O=P(O)(O)CP(=O)(O)O
inactive: [1] -9% | [2] -3% | [3] -3.7%

CC(=O)Nc1nnc(S(N)(=O)=O)s1
inactive: [1] 5.4% | [2] -0.3% | [3] -2.6%

CCC(C(=O)OCCN(CC)CC)c1ccccc1 (stereo unspecified)
inactive: [1] 2.4% | [2] 0.3% | [3] 3.3%

NC(=O)c1c(-c2ccccc2)oc2ccc(O)cc12
inactive: [1] -1.9% | [2] -0.3% | [3] -5.1%

COc1ccc2c(c1)C(=O)CC(c1ccccc1F)O2 (stereo unspecified)
inactive: [1] 1.4% | [2] -0.4% | [3] -0.9%

O=C(NO)c1ccccc1O
inactive: [1] 3.3% | [2] 2% | [3] -4%

O=C(CCC(=O)NCCO)NCCO
inactive: [1] 1.2% | [2] 0.4% | [3] 6.9%

O=C(O)C(O)c1ccccc1 (stereo unspecified)
inactive: [1] 1.5% | [2] -1.4% | [3] 1.3%

CC(C)(C)NCC(O)COc1cccc2c1C[C@H](O)[C@H](O)C2 (stereo partly specified)
inactive: [1] -2.3% | [2] 0.4% | [3] 1.6%

O=C(NCCc1cccc(F)c1)[C@@H]1CSC2c3ccccc3C(=O)N21 (stereo partly specified)
inactive: [1] 0.2% | [2] -0.3% | [3] 0.6%

CC[C@H](CO)NCCN[C@H](CC)CO
inactive: [1] 2.2% | [2] -1.2% | [3] -10%

CC(=O)Nc1c(I)c(NC(C)=O)c(I)c(C(=O)O)c1I
inactive: [1] -0.5% | [2] -1.9% | [3] 0.5%

COc1ccccc1OS(=O)(=O)c1ccc(NC(C)=O)cc1
inactive: [1] -1.9% | [2] 1.2% | [3] 3%

COc1cc(CNCc2ccc(OC)c(OC)c2OC)cc(OC)c1
inactive: [1] 0.5% | [2] -0.7% | [3] 5.3%

Cn1cc(CN(CCO)Cc2cccs2)c(-c2cccc(Cl)c2)n1
inactive: [1] 1.3% | [2] 1.3% | [3] -1.3%

c1ccc2c3c(c(CN4CCCCC4)cc2c1)COC3
inactive: [1] 5.7% | [2] -1% | [3] 0.6%

COc1ccc2c(c1OC)C(=O)OC2C1c2c(cc3c(c2OC)OCO3)CCN1C (stereo unspecified)
inactive: [1] 0.2% | [2] -0.4% | [3] 0.2%

CC(=O)NC(Cc1ccccc1)C(=O)OCC(=O)c1ccccc1 (stereo unspecified)
inactive: [1] -2.6% | [2] -1.5% | [3] -3.3%

Cc1ccc2c(c1)c(=O)c1c3n2CCN(C(=O)CCl)C3CC1 (stereo unspecified)
inactive: [1] -11.4% | [2] -1.3% | [3] -32.4%

COc1cc2c(cc1OC)C(C)=NC1(CCCCC1)C2
inactive: [1] 9.8% | [2] 4.8% | [3] -0.4%

O=C(CCC(=O)c1cccs1)c1cccs1
inactive: [1] 3.2% | [2] -1.4% | [3] -3.3%

CCc1cc(=O)oc2cc(OCC=C(C)C)ccc12
inactive: [1] 2% | [2] 0.5% | [3] 0.2%

CCOc1ccc2ccccc2c1CNc1nnnn1C
inactive: [1] -0.1% | [2] -1.2% | [3] -1.5%

CC(C)Cn1c(=S)[nH]c2cc(C(=O)O)ccc2c1=O
inactive: [1] -4.3% | [2] -0.4% | [3] -0.6%

Cc1ccc(OCc2nc(-c3cccnc3)no2)cc1C
inactive: [1] -0.8% | [2] 0.4% | [3] -6.5%

Cc1cn([C@H]2C=C[C@@H](CO)O2)c(=O)[nH]c1=O
inactive: [1] -1.8% | [2] -2.2% | [3] -0.8%

CC(=O)Nc1nc(CCC(C)C)cc2c1c(=O)oc1ccccc12
inactive: [1] 1.3% | [2] -0.1% | [3] -9.4%

O=C(CN1CC[n+]2c(-c3cccs3)csc21)c1ccc(Br)cc1
inactive: [1] 0.8% | [2] -0.2% | [3] -1.6%

O=C(NNC(=O)c1cccs1)c1ccco1
inactive: [1] 1.9% | [2] -2.8% | [3] 0.2%

COc1ccc2oc(-c3ccco3)cc(=O)c2c1
inactive: [1] 3% | [2] -0.8% | [3] -7%

COc1ccc(C(=O)Nc2ccccc2C(=O)NC(Cc2c[nH]c3ccccc23)C(=O)O)cc1 (stereo unspecified)
inactive: [1] -0.8% | [2] 0.5% | [3] 0%

CCOC(=O)C(Cc1cc(C(C)=O)ccc1OC(C)C)C(=O)OCC
inactive: [1] 0.4% | [2] -0.1% | [3] -1.9%

COc1ccc(CCN=C(N)C(C)c2ccccc2)cc1OC (stereo unspecified)
inactive: [1] -0.2% | [2] 0% | [3] 6.6%

O=C(c1cccnc1)N1N=C(C2CC2)CC1(O)C(F)(F)F (stereo unspecified)
inactive: [1] 2% | [2] 1% | [3] 4.2%

CCOC(=O)C(=O)Nc1ccc(Oc2ccccc2)cc1
inactive: [1] 1.4% | [2] 0% | [3] 1.3%

C#C[C@]1(O)CC[C@H]2[C@@H]3CCC4=C(CCC(=O)C4)[C@H]3CC[C@@]21C
inactive: [1] 0.3% | [2] 0.1% | [3] 0.8%

CSCC[C@H](NC(=O)OC(C)(C)C)C(=O)N1CCC(C(=O)N[C@@H](C)C(=O)O)CC1
inactive: [1] -3.4% | [2] 0.4% | [3] -4.2%

CCOC(=O)c1oc2cc(O)cc(C)c2c(=O)c1-c1cscn1
inactive: [1] 1.4% | [2] 1.8% | [3] -2.6%

C=C(C)Cn1c(NCCOC)nc2c1c(=O)[nH]c(=O)n2C
inactive: [1] 0.2% | [2] -0.3% | [3] -5.2%

CC(=O)OCC(=O)[C@@]1(O)[C@H](C)C[C@H]2[C@@H]3CCC4=CC(=O)C=C[C@]4(C)[C@@]3(F)[C@@H](O)C[C@@]21C
inactive: [1] 3% | [2] 0.4% | [3] 6.7%

CCOc1cc(C=O)ccc1OCCSc1ccc(C)cc1
inactive: [1] 1.3% | [2] 0.4% | [3] -3.6%

Cc1cccc(OCC(=O)Nc2ccc(C(=O)NCC(C)C)cc2)c1
inactive: [1] 4.2% | [2] 0.3% | [3] -4.3%

CC(=O)NCCCC(=O)NC(CCC(=O)OCc1ccccc1)C(=O)OCc1ccccc1 (stereo unspecified)
inactive: [1] -1% | [2] -1.4% | [3] -8.6%

CC(C)(C)NC[C@H](O)COc1nsnc1N1CCOCC1
inactive: [1] 0.1% | [2] 0% | [3] -3.8%

Cc1ccc(C(=O)Nc2ccc(O)cc2C(=O)O)cc1C
inactive: [1] 10.3% | [2] 2.6% | [3] 0.9%

c1ccc(Cn2nnc3cnccc32)cc1
inactive: [1] 3.6% | [2] -0.8% | [3] 1.4%

Cc1ccc2c(c1)C1CN(C)CCC1N2S(=O)(=O)c1ccc(Oc2ccc([N+](=O)[O-])cc2)cc1 (stereo unspecified)
inactive: [1] 2.6% | [2] 0.4% | [3] 8.4%

COc1cc(SC)ccc1C(=O)NC(C)C
inactive: [1] 2.9% | [2] 2.2% | [3] 0.8%

O=C(O)CC(O)C(=O)O (stereo unspecified)
inactive: [1] -3.1% | [2] -0.9% | [3] 3.8%

Cc1oc2c(O)c(O)ccc2c(=O)c1-c1ccccc1
inactive: [1] 1.6% | [2] 0.4% | [3] 2%

CC(C)CN1CCN(Cc2ccc3ncccc3c2)CC1CCO (stereo unspecified)
inactive: [1] -0.3% | [2] 0.8% | [3] 0.5%

COCCCC/C(=N\OCCN)c1ccc(C(F)(F)F)cc1
inactive: [1] -1.3% | [2] -0.2% | [3] -0.1%

CCc1ccc(/C=C2\SC(=S)N(CCC(=O)N3CCN(C)CC3)C2=O)cc1
inactive: [1] 4.9% | [2] 2.1% | [3] 4.9%

CC(=O)c1c[nH]c2ccc(C)cc2c1=O
inactive: [1] -1.7% | [2] -0.6% | [3] -1.2%

Cc1ccc(S(=O)(=O)n2ccnc2)cc1C
inactive: [1] 1.4% | [2] -0.3% | [3] -1.7%

O=C(CCc1ccccc1)Nc1ccccc1C(F)(F)F
inactive: [1] 0.7% | [2] -0.1% | [3] 0.5%

CC(C)C12CN3CC(C(C)C)(CN(C1)C3c1ccccc1O)C2=O (stereo unspecified)
inactive: [1] 4.7% | [2] 1.2% | [3] -5.3%

CN(C)CCCN1c2ccccc2Sc2ccccc21
inactive: [1] -0.5% | [2] -0.5% | [3] -3.7%

COc1ccc(C(=O)OCc2cc3cccc(C)c3[nH]c2=O)cc1
inactive: [1] 0.3% | [2] 0.7% | [3] -0.5%

COC(=O)c1ccc(COc2ccc3c(C)c(C)c(=O)oc3c2C)o1
inactive: [1] 1.9% | [2] -0.8% | [3] 0.2%

O=C(CS(=O)(=O)c1ccccc1)c1ccc2c(c1)OCCO2
inactive: [1] 3.2% | [2] 0.7% | [3] 2.2%

CCc1ccc(/C=C2\Oc3cc(OC(=O)N4CCOCC4)ccc3C2=O)cc1
inactive: [1] 0.7% | [2] -0.2% | [3] 0.7%

COCc1cc(=O)[nH]c(Nc2nc3ccccc3o2)n1
inactive: [1] -3.7% | [2] -0.7% | [3] 0.7%

Cc1nc2cc3ccccc3cc2c(=O)[nH]1
inactive: [1] -2% | [2] 1.5% | [3] 3.7%

COc1ccc(N2C(=O)[C@@H]3Cc4ccccc4CN3C2=O)cc1
inactive: [1] 1.7% | [2] 0.4% | [3] -0.7%

CCOC(=O)C1C2C=CC3(CN(c4ccc(Cl)c(F)c4)C(=O)C13)O2 (stereo unspecified)
inactive: [1] 2.9% | [2] -2.3% | [3] 6.8%
